According to PubChem BioAssay AID1159580 (chemical genetic matrix, 2015):
Among all 5,500 compounds or so, about 2,000 (36%) were called active. Roughly 18% stayed inconclusive and do not appear here. No stated cut-off is given here; in the data, active means normalized growth mostly below about 0.91 (no sharp cut-off); inconclusive means no clear call, values can overlap the other calls; inactive means mostly above about 0.92. Some of the results follow.

Assay: chemical genetic growth profiling, strain panel (AID 1159580);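 further: tested at 20 µM; growth read once vehicle control cultures reached saturation at 30 °C; 1 = growth at the plate median or of vehicle wells; lower values mean less growth of the strain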
Details: S. cerevisiae deletion strains, growth OD

Measured: normalized growth

O=C(/C=C/c1ccc(O)cc1)c1ccccc1O
active: locus YAL021C, strain ccr4, hits give low values 0.762 | locus YAL026C, strain drs2, hits give low values 0.359 | locus YAL030W, strain snc1, hits give low values 0.359 | locus YBL061C, strain skt5, hits give low values 0.366 | locus YBR009C, strain hhf1, hits give low values 0.25 | locus YBR023C, strain chs3, hits give low values 0.452 | locus YBR171W, strain sec66, hits give low values 0.774 | locus YBR231C, strain swc5, hits give low values 0.382 | locus YBR279W, strain paf1, hits give low values 0.423 | locus YCL011C, strain gbp2, hits give low values 0.366 | locus YCL016C, strain dcc1, hits give low values 0.446 | locus YCL061C, strain MRC1, hits give low values 0.484 | locus YCL069W, strain vba3, hits give low values 0.256 | locus YCR088W, strain abp1, hits give low values 0.639 | locus YDL005C, strain med2, hits give low values 0.759 | locus YDL040C, strain nat1, hits give low values 0.683 | locus YDR001C, strain nth1, hits give low values 0.552 | locus YDR069C, strain doa4, hits give low values 0.859 | locus YDR137W, strain rgp1, hits give low values 0.255 | locus YDR159W, strain sac3, hits give low values 0.305 | locus YDR195W, strain ref2 1.15 [resistant] | locus YDR297W, strain sur2, hits give low values 0.554 | locus YDR334W, strain swr1, hits give low values 0.301 | locus YDR335W, strain msn5, hits give low values 0.382 | locus YDR392W, strain spt3, hits give low values 0.103 | locus YEL003W, strain gim4, hits give low values 0.236 | locus YEL037C, strain rad23, hits give low values 0.667 | locus YEL061C, strain CIN8 (second series), hits give low values 0.175 | locus YER015W, strain faa2, hits give low values 0.469 | locus YER016W, strain bim1, hits give low values 0.478 | locus YER111C, strain swi4, hits give low values 0.126 | locus YER155C, strain BEM2 (second series), hits give low values 0.128 | locus YFR010W, strain ubp6, hits give low values 0.768 | locus YGL167C, strain pmr1, hits give low values 0.703 | locus YGL173C, strain kem1, hits give low values 0.585 | locus YGL227W, strain vid30, hits give low values 0.169 | locus YGL240W, strain doc1, hits give low values 0.453 | locus YGL253W, strain hxk2, hits give low values 0.2 | locus YHR013C, strain ard1, hits give low values 0.441 | locus YHR027C, strain rpn1, hits give low values 0.624 | locus YHR030C, strain SLT2, hits give low values 0.0955 | locus YHR079C, strain IRE1, hits give low values 0.119 | locus YHR142W, strain chs7, hits give low values 0.14 | locus YJL092W, strain hpr5, hits give low values 0.586 | locus YJL095W, strain BCK1 (second series), hits give low values 0.202 | locus YJL095W, strain BCK1, hits give low values 0.105 | locus YJL115W, strain asf1, hits give low values 0.684 | locus YJL129C, strain trk1, hits give low values 0.463 | locus YJL154C, strain vps35, hits give low values 0.582 | locus YJL164C, strain tpk1, hits give low values 0.275 | locus YJL166W, strain qcr8, hits give low values 0.228 | locus YJL187C, strain SWE1, hits give low values 0.355 | locus YJR066W, strain TOR1, hits give low values 0.0115 | locus YKL160W, strain elf1, hits give low values 0.229 | locus YKR026C, strain gcn3, hits give low values 0.759 | locus YKR091W, strain srl3, hits give low values 0.71 | locus YLL001W, strain dnm1, hits give low values 0.488 | locus YLL026W, hits give low values 0.325 | locus YLL041C, strain sdh2, hits give low values 0.499 | locus YLR027C, strain aat2, hits give low values 0.271 | locus YLR113W, strain HOG1, hits give low values 0.125 | locus YLR221C, strain rsa3, hits give low values 0.229 | locus YLR258W, strain gsy2, hits give low values 0.426 | locus YLR262C, strain YPT6 (second series), hits give low values 0.301 | locus YLR320W, strain mms22, hits give low values 0.145 | locus YLR342W, strain FKS1, hits give low values 0.315 | locus YLR357W, strain rsc2, hits give low values 0.726 | locus YLR370C, strain arc18, hits give low values 0.713 | locus YLR384C, strain iki3, hits give low values 0.761 | locus YML120C, strain ndi1, hits give low values 0.246 | locus YMR058W, strain fet3, hits give low values 0.383 | locus YMR125W, strain sto1, hits give low values 0.171 | locus YMR129W, hits give low values 0.656 | locus YMR205C, strain PFK2, hits give low values 0.248 | locus YMR231W, strain pep5, hits give low values 0.529 | locus YNL071W, strain lat1, hits give low values 0.0982 | locus YNL183C, strain NPR1, hits give low values 0.00476 | locus YNL209W, strain ssb2, hits give low values 0.652 | locus YNL248C, strain rpa49, hits give low values 0.379 | locus YNL322C, strain KRE1 (second series), hits give low values 0.506 | locus YNR049C, strain mso1, hits give low values 0.569 | locus YOR001W, strain rrp6, hits give low values 0.385 | locus YOR070C, strain gyp1, hits give low values 0.331 | locus YOR080W, strain dia2, hits give low values 0.766 | locus YOR083W, strain WHI5, hits give low values 0.366 | locus YOR106W, strain vam3, hits give low values 0.321 | locus YOR231W, strain MKK1, hits give low values 0.102 | locus YOR265W, strain rbl2, hits give low values 0.584 | locus YOR270C, strain vph1, hits give low values 0.285 | locus YOR290C, strain snf2, hits give low values 0.214 | locus YPL051W, strain arl3, hits give low values 0.325 | locus YPL078C, strain atp4, hits give low values 0.256 | locus YPL106C, strain sse1, hits give low values 0.609 | locus YPL240C, strain hsp82, hits give low values 0.325 | locus YPL256C, strain CLN2, hits give low values 0.103
